PubChem BioAssay (NCATS)
“And” between values parts separate entries of the source, which are not always exact repeats. Equal values may be shown once. Inconclusive results are not listed. The source made the active and inactive calls. Unless noted, calls follow the shape of the dose curve; as a rule, active = well fitted curve in the direction sought with a large enough effect; inconclusive = small, poorly fitted or top-dose-only effect, or another doubt; inactive = no such curve, though single readings can be large; an effect the other way counts as inactive or inconclusive.

How the values were obtained:
[1] = biological target: Tumor necrosis factor (Homo sapiens) (UniProt P01375); test: qHTS assay to identify small molecules that stimulate Tumor Necrosis Factor-alpha (TNF-alpha) secretion (AID 651757; active = well fitted curve in the direction sought with a large enough effect in the signal ratio; the % refers to the signal ratio; also: 0% is about no effect)
In short: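 THP-1 cells were exposed to compounds for 17 hrs at 37 C, after which secreted TNF-alpha was measured by homogeneous HTRF (TR-FRET) using cryptate- and XL665-labeled anti-TNF-alpha antibodies, read after 3 hr at room temperature.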

[2] = qHTS assay for environmental chemicals that activate the Aryl hydrocarbon Receptor (AhR) signaling pathway (AID 651777); conditions: 1A2-DRE human hepatoma cells, luciferase, 24 h; activation: active compounds read high; also: % of control where 0% means no effect; nearly all actives have a fitted effect of over 15% in size
In short: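 Luminescence read-out: One-Glo added for 30 min at RT after 24 hr compound treatment (37 C, 5% CO2) of human hepatoma cells expressing a DRE/CYP1A2 promoter–luciferase reporter; increased signal indicates AhR activation.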

[3] = biological target: Nuclear receptor ROR-gamma (Homo sapiens) (UniProt P51449); test: qHTS assay for small molecule antagonists of the retinoid-related orphan receptor gamma (ROR-gamma) signaling pathway (AID 651802); also: nearly all actives have a fitted effect of over 60% in size; also: potency is read from the fitted curve at half-maximal effect
In short: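 CHO cells carrying TET-inducible ROR-gamma and an ROR response element–luciferase reporter were exposed to compound, then induced with doxycycline. After 16hr at 37C, luminescence was read; lower signal indicates antagonism.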

[4] = qHTS for small molecule inhibitors of Yes1 kinase: Counter Assay (AID 686950);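 also: no kinase present so only ADP-Glo detection of a fixed ADP amount is tested; luminescence from ADP-Glo reporting ADP in a fixed ATP and ADP mixture; series mostly up to about 77 µM; 0% = DMSO wells with ATP plus ADP and -100% = ATP-only wells without ADP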
In short: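 Luminescence read-out from ADP-Glo quantifies a fixed ADP amount (0.02 mM ADP with 0.08 mM ATP) after 60 min at room temperature; signal is normalized between DMSO wells with ATP/ADP and with 0.1 mM ATP alone.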

[5] = biological target: Arylsulfatase A (Homo sapiens) (UniProt P15289); test: qHTS screen for enhancers of Arylsulfatase A (ASA1): LOPAC Validation Assay (AID 720538); conditions: outcome: dose series up to 57.5 µM
In short: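 SV40-transformed fibroblasts from an MLD patient (ASA-I179S) were treated with compound for 48 h at 37 C. They were then lysed with 0.5 mM pNCS substrate (final) for 14 h at room temperature and stopped with NaOH; signal read by fluorescence (Ex 525/Em 598 nm), with increase denoting enhanced activity.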

[6] = qHTS for compounds that reverse cellular toxicity of Amyloid beta (A-beta) peptide in yeast: LOPAC Validation Assay (AID 720559);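 also: plate controls were DMSO for no effect and equimolar ferric chloride plus clioquinol rescue for full effect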
In short: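 Yeast expressing toxic A-beta grown with pinned compounds at 30 C for 48 hr. Growth measured as absorbance at 600 nm; data normalized to DMSO and to an equimolar FeCl3/clioquinol mixture as positive control.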

[7] = qHTS for Activators of Parkin Expression: LOPAC Validation Assay (NLuc Reporter) (AID 720572;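 also: 0% = DMSO and 100% = positive control compound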)
In short: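 Parkin promoter-driven FLuc/NLuc neuronal reporter cells; 24 h plating, 7-pt dose response, 24 h at 37 C/5% CO2; FLuc then NanoLuc reagent, 10 min each, luminescence; DMSO/positive control normalized.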

[8] = qHTS for Activators of Parkin Expression: LOPAC Validation Assay (FLuc Reporter) (AID 720573;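 also: 0% = DMSO and 100% = positive control compounds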)
In short: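 Neuronal cell line stably expressing FLuc/NLuc coincidence reporter under the Parkin promoter, 1,500 cells/well, dosed 24 h after seeding in 7-point series for 24 h at 37 C. FLuc luminescence read; normalized to DMSO and positive control (100%).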

[9] = qHTS assay for small molecule agonists of the antioxidant response element (ARE) signaling pathway measured by Nrf2-dependant transcriptional activity (AID 720636; active = well fitted curve in the direction sought with a large enough effect in the repeat runs; an effect the other way counts as inactive or inconclusive;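 also: HepG2 cells with an ARE-driven luciferase reporter; % of control where 0% means no effect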)
In short: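 HepG2 ARE-luc reporter line, 1% dialyzed FBS; 6 hr attachment at 37 C, compound pinned in, 16 hr at 37 C/5% CO2; ONE-Glo, 30 min RT, luminescence read.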

[10] = qHTS assay for small molecule antagonists of the retinoid-related orphan receptor gamma (ROR-gamma) signaling pathway - cell viability counter screen (AID 720652; active = well fitted curve in the direction sought with a large enough effect in the repeat runs; an effect the other way counts as inactive or inconclusive;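 also: compound exposure lasted 16 hr before ATP read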; also: potency is read from the fitted curve at half-maximal effect)
In short: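 Counter screen in CHO cells carrying TET-inducible ROR-gamma and an ROR response element-luciferase reporter; cells plated 5 hr, compound pinned, doxycycline added, then 16 hr at 37 C. Viability read as intracellular ATP by CellTiter-Glo luminescence.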

[11] = qHTS assay for small molecule agonists of the antioxidant response element (ARE) signaling pathway measured by Nrf2-dependant transcriptional activity - cell viability counter screen (AID 720653; active = well fitted curve in the direction sought with a large enough effect in the repeat runs; an effect the other way counts as inactive or inconclusive; also: potency is read from the fitted curve at half-maximal effect; as to max response: % is scaled to controls: 0 for no effect and ±100 for the full control effect); conditions: ARE-bla HepG2 viability, CellTiter-Glo ATP luminescence, 16 h; max response: active compounds read low
In short: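 Cytotoxicity counter screen: intracellular ATP quantified by CellTiter-Glo luminescence in the same ARE-bla HepG2 plates, after 16 h compound exposure and a 2 h beta-lactamase substrate step.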

[12] = biological target: Hexokinase-4 (Homo sapiens) + Glucokinase regulatory protein (Homo sapiens) (UniProt P35557+Q14397); test: qHTS assay for inhibitors of recombinant human GCK-GKRP interaction: Diaphorase-coupled assay (AID 743205)
In short: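 Compounds pre-incubated 20 min with substrate, then 10 nM GST-GCK with 10 nM FLAG-GKRP added. GCK activity coupled via G6PDH and diaphorase to resorufin (5 mM glucose, 0.4 mM ATP, 0.15 mM NADP+, pH 7.6), read kinetically over 30 minutes at Ex 525/Em 590 nm.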

[13] = qHTS assay for small molecule disruptors of the mitochondrial membrane potential - 1 hr assay (AID 651754; calls by dose curve; also: potency is read from the fitted curve at half-maximal effect; nearly all actives have a fitted effect of over 35% in size)
In short: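 HepG2 cells, attached overnight at 37C, were exposed to compound or DMSO vehicle for 1 hr at 37C, 5% CO2, then stained with Mito-MPS dye for 30 min. Red aggregate versus green monomer fluorescence reports membrane potential.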

[14] = qHTS assay for small molecule disruptors of the mitochondrial membrane potential - 5 hr assay (AID 651755; calls by dose curve; also: nearly all actives have a fitted effect of over 40% in size; also: potency is read from the fitted curve at half-maximal effect)
In short: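 HepG2, 2,000 cells/well, overnight attach; cpd or DMSO 5 hr, 37C/5% CO2; Mito-MPS 30 min 37C; fluor 490/535 + 540/590 nm.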

[15] = biological target: Peroxisome proliferator-activated receptor alpha (Homo sapiens) (UniProt Q07869); test: qHTS assay for small molecule agonists of the peroxisome proliferator-activated receptor alpha (PPARalpha) signaling pathway (AID 651778); conditions: PathHunter PPARalpha complementation, chemiluminescence, 6 h; active compounds read high; also: % of control where 0% means no effect
In short: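 Chemiluminescence from complemented enzyme reported PPARalpha activation in cells after 6 hr of compound treatment at 37 C. The detection reagent was incubated for 60 min at room temperature, and compounds were scored as agonists.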

[16] = qHTS assay for small molecule agonists of the antioxidant response element (ARE) signaling pathway (AID 651741; active = well fitted activation curve with a large enough effect in the signal ratio; the % refers to the signal ratio; also: potency is read from the fitted curve at half-maximal effect; as to activation: % of control where 0% means no effect)
In short: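 Seeding 2,000 ARE-bla HepG2 cells per well preceded a 5 h incubation at 37 C/5% CO2 and a 16 h compound exposure at 37 C. Beta-lactamase reporter activity was then quantified by fluorescence after 2 h with LiveBLAzer B/G FRET substrate.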

[17] = qHTS assay for small molecule activators of the p53 signaling pathway (AID 651743; active = well fitted activation curve with a large enough effect in the signal ratio, not every such curve was filed as active; the % refers to the signal ratio; also: series mostly up to about 92 µM; % of control where 0% means no effect); conditions: HCT-116 p53RE-bla, beta-lactamase FRET ratio, 16 h; active compounds read high
In short: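 Screen for p53 pathway agonists uses stably transfected p53RE-bla HCT-116 cells, 4,000 per well, treated 16 h at 37 C with compounds in DMSO.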

[18] = qHTS assay to identify small molecules that stimulate interleukin-8 (IL-8) secretion (AID 651758; active = well fitted activation curve with a large enough effect in the signal ratio; the % refers to the signal ratio; also: 0% is about no effect)
In short: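 Secreted IL-8 measured by TR-FRET sandwich (cryptate and XL665 antibodies) from THP-1 cells exposed to compound overnight (16 hrs, 37 C).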

Sequence of Peroxisome proliferator-activated receptor alpha (Homo sapiens) (Q07869 whole entry, looked up): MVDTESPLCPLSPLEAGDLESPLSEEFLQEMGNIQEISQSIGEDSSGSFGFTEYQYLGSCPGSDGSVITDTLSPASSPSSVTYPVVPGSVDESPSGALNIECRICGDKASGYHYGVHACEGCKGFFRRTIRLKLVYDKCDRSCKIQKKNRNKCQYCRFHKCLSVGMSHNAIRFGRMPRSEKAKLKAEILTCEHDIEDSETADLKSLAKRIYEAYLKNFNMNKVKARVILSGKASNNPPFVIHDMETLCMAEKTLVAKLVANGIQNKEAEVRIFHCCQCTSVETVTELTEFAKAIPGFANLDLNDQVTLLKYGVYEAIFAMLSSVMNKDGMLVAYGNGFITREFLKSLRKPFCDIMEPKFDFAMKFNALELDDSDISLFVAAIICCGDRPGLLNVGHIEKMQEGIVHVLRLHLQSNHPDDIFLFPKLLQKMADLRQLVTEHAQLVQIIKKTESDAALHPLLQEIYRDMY
Sequence of Nuclear receptor ROR-gamma (Homo sapiens) (P51449 whole entry, looked up): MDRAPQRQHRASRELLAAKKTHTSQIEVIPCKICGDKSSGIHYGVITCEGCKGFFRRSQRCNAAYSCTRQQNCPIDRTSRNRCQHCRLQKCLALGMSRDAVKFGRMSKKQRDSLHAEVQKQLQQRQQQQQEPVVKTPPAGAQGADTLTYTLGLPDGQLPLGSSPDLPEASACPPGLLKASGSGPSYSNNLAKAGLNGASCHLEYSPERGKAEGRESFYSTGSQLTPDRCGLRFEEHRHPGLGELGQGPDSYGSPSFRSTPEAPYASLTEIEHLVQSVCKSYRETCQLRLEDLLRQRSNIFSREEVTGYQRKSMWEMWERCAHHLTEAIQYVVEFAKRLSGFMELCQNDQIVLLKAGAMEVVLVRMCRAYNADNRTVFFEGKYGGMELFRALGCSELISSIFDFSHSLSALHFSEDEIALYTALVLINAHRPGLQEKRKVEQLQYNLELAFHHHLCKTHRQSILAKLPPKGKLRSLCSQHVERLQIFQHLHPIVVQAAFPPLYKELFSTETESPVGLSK
Sequence of Hexokinase-4 (Homo sapiens) + Glucokinase regulatory protein (Homo sapiens) (P35557 whole entry, looked up): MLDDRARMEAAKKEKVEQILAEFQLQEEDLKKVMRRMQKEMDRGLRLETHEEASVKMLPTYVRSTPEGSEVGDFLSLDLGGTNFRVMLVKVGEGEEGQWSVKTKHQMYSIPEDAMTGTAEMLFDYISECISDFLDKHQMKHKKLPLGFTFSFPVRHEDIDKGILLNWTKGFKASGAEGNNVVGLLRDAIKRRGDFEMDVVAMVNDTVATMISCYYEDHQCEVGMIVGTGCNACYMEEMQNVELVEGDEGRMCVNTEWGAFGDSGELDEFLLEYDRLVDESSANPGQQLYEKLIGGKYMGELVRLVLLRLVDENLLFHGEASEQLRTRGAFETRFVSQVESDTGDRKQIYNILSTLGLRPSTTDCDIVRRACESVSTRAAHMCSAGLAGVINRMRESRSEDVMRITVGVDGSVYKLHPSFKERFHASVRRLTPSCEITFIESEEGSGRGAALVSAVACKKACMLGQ
Sequence of Hexokinase-4 (Homo sapiens) + Glucokinase regulatory protein (Homo sapiens) (Q14397 whole entry, looked up): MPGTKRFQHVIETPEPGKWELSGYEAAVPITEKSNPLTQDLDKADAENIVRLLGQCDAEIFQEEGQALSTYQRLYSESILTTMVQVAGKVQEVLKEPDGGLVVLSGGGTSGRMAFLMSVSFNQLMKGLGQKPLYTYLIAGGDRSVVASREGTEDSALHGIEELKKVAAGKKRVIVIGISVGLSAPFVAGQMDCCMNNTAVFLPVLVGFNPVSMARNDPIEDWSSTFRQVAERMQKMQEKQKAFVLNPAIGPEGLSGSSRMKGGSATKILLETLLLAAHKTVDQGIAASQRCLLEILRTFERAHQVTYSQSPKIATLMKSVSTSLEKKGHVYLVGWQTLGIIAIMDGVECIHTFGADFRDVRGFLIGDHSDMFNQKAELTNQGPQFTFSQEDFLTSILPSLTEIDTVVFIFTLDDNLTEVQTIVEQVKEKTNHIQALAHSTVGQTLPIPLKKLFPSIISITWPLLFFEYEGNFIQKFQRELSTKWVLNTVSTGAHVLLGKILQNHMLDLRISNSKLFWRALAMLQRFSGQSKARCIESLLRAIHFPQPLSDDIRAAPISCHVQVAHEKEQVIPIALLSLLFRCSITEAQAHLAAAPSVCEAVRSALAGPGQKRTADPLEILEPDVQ
Sequence of Tumor necrosis factor (Homo sapiens) (P01375 whole entry, looked up): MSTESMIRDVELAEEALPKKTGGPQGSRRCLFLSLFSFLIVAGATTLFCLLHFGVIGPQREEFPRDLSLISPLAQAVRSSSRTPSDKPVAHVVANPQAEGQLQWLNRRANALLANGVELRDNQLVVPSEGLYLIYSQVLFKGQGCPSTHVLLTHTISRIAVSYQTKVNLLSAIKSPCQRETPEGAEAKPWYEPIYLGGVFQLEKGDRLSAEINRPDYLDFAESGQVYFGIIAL
Sequence of Arylsulfatase A (Homo sapiens) (P15289 whole entry, looked up): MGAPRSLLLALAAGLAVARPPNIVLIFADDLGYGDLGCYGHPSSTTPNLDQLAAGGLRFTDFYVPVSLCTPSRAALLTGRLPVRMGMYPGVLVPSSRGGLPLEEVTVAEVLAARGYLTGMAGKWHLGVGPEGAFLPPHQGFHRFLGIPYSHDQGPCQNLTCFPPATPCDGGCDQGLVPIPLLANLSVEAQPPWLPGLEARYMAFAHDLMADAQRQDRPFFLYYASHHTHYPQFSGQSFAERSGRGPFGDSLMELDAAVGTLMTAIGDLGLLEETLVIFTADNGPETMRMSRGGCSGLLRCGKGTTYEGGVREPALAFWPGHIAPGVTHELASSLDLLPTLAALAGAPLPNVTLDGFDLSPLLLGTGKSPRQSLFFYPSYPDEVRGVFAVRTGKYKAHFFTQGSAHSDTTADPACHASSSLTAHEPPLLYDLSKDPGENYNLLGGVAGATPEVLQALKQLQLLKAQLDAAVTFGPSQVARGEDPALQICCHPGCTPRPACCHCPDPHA

CC/C(=C(\c1ccccc1)c1ccc(OCCN(C)C)cc1)c1ccccc1
inactive: outcome [1] | activation [2] -5.69% and -2.28% | outcome [4] | outcome [5] inactive; inhibitor; fitted 5.3582 uM | outcome [6] | Potency [7] | Potency [8] | Potency [9] | max response [11] -20.9% | outcome [12]
active: Potency [3] 29.8 µM | Potency [10] 66.8 µM

CC1=C(/C=C/C(C)=C/C=C/C(C)=C/C(=O)Nc2ccc(O)cc2)C(C)(C)CCC1
active: Potency [13] 15 µM | Potency [14] 18.8 µM | Potency [3] 26.6 µM | Potency [10] 26.6 µM | Potency [11] 44.7 µM
inactive: activation [2] 4.06% | max response [15] 8.2% | outcome [4] | outcome [5] | outcome [6] | Potency [7] | Potency [8] | Potency [9] | outcome [12]

O=c1c(O)c(-c2ccc(O)cc2)oc2cc(O)cc(O)c12
inactive: activation [17] 2.31% and 6.56% | max response [15] -3% and -2.05% | max response [11] -6.13% and -4.97%
active: Potency [16] 21.7 µM | Potency [13] 5.31 µM | Potency [14] 8.41 µM

O=c1[nH]cnc2c1ncn2[C@H]1CC[C@@H](CO)O1
inactive: Potency [16] | Potency [14] | outcome [1] | outcome [18] | activation [2] -1.42% and 4.55% | max response [15] -3.68% and -4.63% | Potency [3] | Potency [9] | Potency [10] | max response [11] 7.68% and 6.47%

CN1CCN(CCOc2cc(OC3CCOCC3)c3c(Nc4c(Cl)ccc5c4OCO5)ncnc3c2)CC1
inactive: outcome [4]
